The values that follow come from PubChem BioAssay (EPA / NIEHS).

Conditions in all cases: mRNA level, 48 h; actives raise or lower the signal
Read-out in test [1]: Insulin Like Growth Factor 1 (IGF1), IGF1 (gene 3479)
The experiment in a line: LTEA_HepaRG_IGF1: Life Technologies and Expression Analysis (LTEA) Assay for Insulin Like Growth Factor 1 (IGF1) using HepaRG (AID 2283506). The essentials:
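Using human HepaRG liver cells, IGF1 transcript induction or suppression is measured 48 h after dosing across eight concentrations capped at 100 uM. Values derive from bidirectional concentration-response fitting with DMSO as baseline.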

Read-out in test [2]: Intercellular Adhesion Molecule 1 (ICAM1), ICAM1 (gene 3383)
Put plainly: LTEA_HepaRG_ICAM1: Life Technologies and Expression Analysis (LTEA) Assay for Intercellular Adhesion Molecule 1 (ICAM1) using HepaRG (AID 2283507). The essentials:
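Differentiated HepaRG cells in serum-free induction medium were exposed in duplicate for 48 h to eight half-log concentrations up to 100 uM in 0.5% DMSO. Transcript levels were measured by qRT-PCR normalized to ACTB, GAPDH and POLR2A; bidirectional fits relative to DMSO.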

Read-out in test [3]: Insulin-like growth factor-binding protein 1 (IGFBP1), IGFBP1 (gene 3484)
Put plainly: LTEA_HepaRG_IGFBP1: Life Technologies and Expression Analysis (LTEA) Assay for Insulin-like growth factor-binding protein 1 (IGFBP1) using HepaRG (AID 2283508). In short, it runs like this:
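Differentiated human HepaRG cells in serum-free induction medium were exposed in duplicate for 48 h to eight concentrations, top 100 uM with half-log dilutions, in 0.5% DMSO. Transcript levels came from qRT-PCR normalised to ACTB, GAPDH and POLR2A, fitted bidirectionally against DMSO.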

Read-out in test [4]: Interleukin 6 (IL6), IL6 (gene 3569)
Put plainly: LTEA_HepaRG_IL6: Life Technologies and Expression Analysis (LTEA) Assay for Interleukin 6 (IL6) using HepaRG (AID 2283509). The essentials: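 HepaRG, ~100,000 cells/well, 48 h pre-culture; serum-free induction medium; cmpd 8-pt half-log from 100 uM, 0.5% DMSO, duplicate, 48 h. Lysis in RLT, TaqMan qRT-PCR; gain or loss vs DMSO.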

Read-out in test [5]: Interleukin 6 Receptor (IL6R), IL6R (gene 3570)
The experiment in a line: LTEA_HepaRG_IL6R: Life Technologies and Expression Analysis (LTEA) Assay for Interleukin 6 Receptor (IL6R) using HepaRG (AID 2283510).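 As to AC50: TaqMan qRT-PCR signal normalized to ACTB GAPDH and POLR2A housekeeping genes.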 The essentials: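 Concentration-response in human liver HepaRG cells: eight concentrations from 100 uM downward by half-logs, 48 h exposure, 0.5% DMSO vehicle. IL6R mRNA change measured by qRT-PCR and fitted in both directions relative to vehicle.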

Read-out in test [6]: Potassium channel subfamily K member 1 (KCNK1), KCNK1 (gene 3775)
The experiment in a line: LTEA_HepaRG_KCNK1: Life Technologies and Expression Analysis (LTEA) Assay for Potassium channel subfamily K member 1 (KCNK1) using HepaRG (AID 2283511). The essentials: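 Gain or loss of KCNK1 mRNA is the read-out, quantified by qRT-PCR against three housekeeping genes after 48 h chemical treatment of human HepaRG liver cells. Concentrations ran from 100 uM downward in half-log steps, vehicle 0.5% DMSO.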

Read-out in test [7]: Keratin 19 (KRT19), KRT19 (gene 3880)
The experiment in a line: LTEA_HepaRG_KRT19: Life Technologies and Expression Analysis (LTEA) Assay for Keratin 19 (KRT19) using HepaRG (AID 2283512). In short, it runs like this:
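Differentiated human HepaRG cells, plated 48 h, were exposed in duplicate for 48 h in serum-free induction medium to eight half-log concentrations up to 100 uM in 0.5% DMSO. KRT19 mRNA was quantified by qRT-PCR, normalized to ACTB, GAPDH and POLR2A, and fitted bidirectionally versus DMSO.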

Read-out in test [8]: JUN Transcription Factor, JUN (gene 3725)
The experiment in a line: LTEA_HepaRG_JUN: Life Technologies and Expression Analysis (LTEA) Assay for JUN Transcription Factor using HepaRG (AID 2283513). The essentials: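 Human HepaRG liver cells receive test chemicals in 0.5% DMSO for 48 h across an eight-point range topping at 100 uM. Expression changes in JUN are scored in both directions against the DMSO vehicle.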

Read-out in test [9]: Lipase C (LIPC), LIPC (gene 3990)
Put plainly: LTEA_HepaRG_LIPC: Life Technologies and Expression Analysis (LTEA) Assay for Lipase C (LIPC) using HepaRG (AID 2283514). The essentials: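 Read-out is LIPC transcript level by TaqMan qRT-PCR, normalized to three housekeeping genes, after 48 h chemical treatment of human HepaRG liver cells. Curves span eight concentrations topping at 100 uM; activity in either direction scored relative to 0.5% DMSO.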

Read-out in test [10]: Lipoprotein lipase (LPL), LPL (gene 4023)
Put plainly: LTEA_HepaRG_LPL: Life Technologies and Expression Analysis (LTEA) Assay for Lipoprotein lipase (LPL) using HepaRG (AID 2283515). In short, it runs like this:
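Read-out is LPL transcript level by qRT-PCR, normalized to three housekeeping genes and fitted bidirectionally against the DMSO control. Human HepaRG cells received chemicals for 48 h at up to 100 uM.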

Activity calls are given as the source filed them. The calls were made as follows: active = hit-call score of the fitted dose curve at least 0.9, where 1 is the maximum; inactive = score below 0.9.

As a reminder, the AC50 is the concentration at which the activity in the assay is half-maximal. For `C[C@]12CCC(=O)C=C1CC[C@@H]1[C@@H]2CC[C@@]2(C)[C@H]1CC[C@]2(C)O`, the values for the AC50 in test [1] and in test [9] were 11.3 µM (active) and 81.7 µM (active), respectively. Besides, the result in [2], in test [3], in [4], in [5], in test [6] and in [7] was inactive. The call in test [8] and in test [10] was inactive.
Consider `Cc1cccc(C)c1N`, for which the result in test [1], in test [2], in test [3], in test [4], in test [5] and in test [7] was inactive. Besides, the call in test [8], in [9] and in test [10] was inactive.
As to `CCNc1nc(NC(C)C)nc(SC)n1`, the AC50 in test [1] was 33.2 µM (active); in test [5] it was 11.7 µM (active); in test [7], 32.8 µM (active); in test [9], 61.1 µM (active). The result in test [2], in [3], in test [4], in test [6], in test [8] and in test [10] was inactive.
On to `CCCCCCCCOC(=O)c1ccccc1C(=O)OCCCCCCCC`, for which the outcome in test [1], in test [2], in test [3], in test [4], in [5] and in test [6] was inactive. The outcome in test [7], in test [8], in [9] and in test [10] was inactive.
As to `CN(C)CCO`, the molecule was called inactive in test [1], in test [2], in [3], in [4], in test [5] and in [6]. Also, the molecule was classed as inactive in [7], in test [8], in test [9] and in test [10].
For `N#Cc1ccc(N(CC(N)=O)CC(F)(F)F)cc1C(F)(F)F`, the outcome in test [1], in test [2], in [3], in test [4], in [5] and in test [6] was inactive. Further, the molecule was classed as inactive in [7], in test [8], in [9] and in test [10].
Turning to `CC#Cc1cc(C)nc(Nc2ccccc2)n1`, the AC50 in test [1] was 33.1 µM (active); in [3], 21.9 µM (active); in test [4] it was 23.6 µM (active); in [7], 22.8 µM (active); in test [9], 15.3 µM (active); in test [10], 3.75 µM (active). For the same molecule, the molecule was called inactive in test [2], in test [5], in test [6] and in test [8].
For `O=C(O)C(F)(F)C(F)(F)C(F)(F)C(F)(F)C(F)(F)F`, the molecule was classed as inactive in [1], in [2], in [3], in [4], in test [5] and in test [6]. The molecule was classed as inactive in [7], in test [8], in [9] and in test [10].
Consider `C=CC(=O)NCNC(=O)C=C`, for which the AC50 in test [1] and in [4] was 50 µM (active) in each case. For the same molecule, the molecule was classed as inactive in test [2], in test [3], in [5], in [7], in [8] and in [9]. Besides, the molecule was called inactive in test [10].
As to `c1cc2ccc3cccc4ccc(c1)c2c34`, the call in [1], in [2], in [3], in test [4], in [5] and in [6] was inactive. Further, the outcome in test [7], in test [8], in test [9] and in test [10] was inactive.
With `COS(=O)(=O)OC`, the result in [1], in [2], in test [3], in test [4], in [5] and in [6] was inactive. In addition, the call in test [7], in test [8], in [9] and in test [10] was inactive.
`O=NN(c1ccccc1)c1ccccc1`: the molecule was called inactive in test [1], in test [2], in test [3], in test [4], in test [5] and in test [7]. In addition, the result in test [8], in test [9] and in test [10] was inactive.
On to `O=S(=O)(O)C(F)(F)C(F)(F)C(F)(F)C(F)(F)C(F)(F)C(F)(F)F`, for which the result in [1], in [2], in [3], in [4], in test [5] and in test [6] was inactive. Further, the result in test [7], in test [8], in test [9] and in test [10] was inactive.
On to `CC(C)(c1ccccc1)c1ccc(O)cc1`, for which the molecule was called inactive in test [1], in [2], in test [3], in test [4], in test [5] and in [7]. Also, the outcome in test [8] and in [10] was inactive. In test [9], the AC50 was 83.6 µM (active).
For `C[C@]12CCC(=O)C=C1CC[C@@H]1[C@@H]2CC[C@]2(C)C(=O)CC[C@@H]12`, the AC50 in [1] was 50 µM (active); in test [4], 9.92 µM (active). Besides, the molecule was called inactive in test [2], in test [3], in test [5], in test [7], in test [8] and in test [10].
Take `O=C(O)C(F)(F)C(F)(F)C(F)(F)C(F)(F)C(F)(F)C(F)(F)C(F)(F)C(F)(F)F`: the AC50 in test [1] was 77 µM (active); in test [2] it was 78.7 µM (active); in test [3], 86.1 µM (active); in test [4], 78.6 µM (active); in test [7] it was 66.6 µM (active); in test [8], 68.2 µM (active). Besides, the AC50 in test [9] was 94.5 µM (active); in test [10], 79.5 µM (active). In addition, the result in [5] was inactive.
For `ClC1=C(Cl)[C@]2(Cl)[C@@H]3[C@@H](Cl)[C@H]4O[C@H]4[C@@H]3C1(Cl)C2(Cl)Cl`, in [1], the AC50 was 5.01 µM (active). In addition, the outcome in test [2], in test [3], in test [4], in test [5], in test [7] and in [9] was inactive. Also, in test [10], the call was inactive.
For the molecule `Nc1ccc(-c2ccc(N)cc2)cc1`, the call in [1], in test [2], in [3], in test [4], in [5] and in test [7] was inactive. Also, the molecule was called inactive in test [8], in test [9] and in test [10].
On to `ClC1=C(Cl)[C@]2(Cl)[C@@H]3[C@@H]4C[C@@H]([C@H]5O[C@@H]45)[C@@H]3[C@@]1(Cl)C2(Cl)Cl`, for which the AC50 in test [1] is 9.92 µM (active); in test [2], 9.92 µM (active); in test [5], 0.00506 µM (active). The molecule was called inactive in test [3], in test [4], in test [7], in test [8], in test [9] and in test [10].
Take `CCCCCCCCCC[N+](C)(C)CCCCCCCCCC`: the AC50 was 67.7 µM (active) in test [1]; 94.5 µM (active) in [2]; 81.6 µM (active) in test [3]; 78.3 µM (active) in test [4]; 90.5 µM (active) in test [8]; 88.7 µM (active) in test [10]. Further, the result in test [5], in [7] and in test [9] was inactive.
